Results published in PubChem BioAssay (NCATS).
Values joined by “and” are separate entries in the source; they are usually repeats but may differ in a detail not shown here. Equal entries are not always repeated. Inconclusive results are not listed. Active and inactive are the calls of the source. Unless noted, calls follow the shape of the dose curve; as a rule, active = well fitted curve in either direction with a large enough effect (not every such curve was filed as active); inconclusive = small, poorly fitted or top-dose-only effect, or another doubt; inactive = flat fitted curve, though single readings scatter.

Legend:
[1] = AP1 Signaling Pathway (AID 357); conditions: ME-180 AP-1-bla reporter, EGF-induced, beta-lactamase ratio, 5 h;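 also: ME-180 reporter cells stimulated with EGF at its EC50 level; % is scaled to controls: 0 for no effect and ±100 for the full control effect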
Outline: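 Cells are seeded overnight, exposed to compound titrations and an EC50 level of EGF for 5 hours at 37 °C, then loaded with CCF4 dye for 2.5 hours. Beta-lactamase activity under the AP-1 element is read as a blue/green ratio.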

[2] = biological target: Cytochrome P450 1A2 (Homo sapiens) (UniProt P05177); experiment: p450-cyp1a2 (AID 410; calls by dose curve; also: potency is read from the fitted curve at half-maximal effect;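 as to activity change, negative = inhibition: -100% = full effect of reference inhibitor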); conditions: recombinant CYP1A2, luciferin-ME demethylation, luminescence; series mostly up to 57 µM
Outline: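 20nM CYP1A2 with 100uM Luciferin-ME (at Km) in 100mM KPO4; compound preincubated 10 min, NADPH regeneration added, 60 min at room temperature. Luciferin quantified by luminescence after detection reagent; normalized to 57 uM furafylline.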

[3] = NFAT Signaling Pathway (AID 444); conditions: Jurkat NFAT-bla M1, carbachol, beta-lactamase ratio, 5 h;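 also: carbachol stimulus at about its EC50 of 1 µM final; % is scaled to controls: 0 for no effect and ±100 for the full control effect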
Outline: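 Jurkat cells carrying an NFAT-driven β-lactamase reporter and co-transfected muscarinic M1 receptor were treated with compound plus carbachol (1 uM final, an EC50 level) for 5 h at 37 °C. CCF4 loading followed for 1 h at RT; 460/530 nm ratio gave %activity.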

[4] = Stat Signaling Pathway (AID 446); conditions: ME-180 SIE beta-lactamase reporter, IL-6 stimulated, 5 h;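 also: ME-180 cervical cancer cells given 40 pM IL-6 alongside compound; SIE-controlled beta-lactamase reporter measured as 460/530 nm FRET emission ratio; % is scaled to controls: 0 for no effect and ±100 for the full control effect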
Outline: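 ME-180 cells carrying a SIE-driven beta-lactamase reporter are stimulated with 40 pM IL-6 for 5 h at 37C in the presence of compound. The 460/530 nm FRET substrate ratio is read after 2.5 h at RT. Data are normalised to 300 pM IL-6 and to 125 nM JAK inhibitor controls.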

[5] = biological target: Glucocorticoid receptor (Homo sapiens) (UniProt P04150); experiment: GR-EFC Redistribution (AID 451; calls by dose curve; also: potency is read from the fitted curve at half-maximal effect); conditions: CHO-K1 GR-EFC translocation, beta-gal luminescence, 2 h
Outline: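 CHO-K1 cells stably expressing nuclear-localized β-gal enzyme acceptor and GR fused C-terminally to the enzyme donor fragment; ligand-driven nuclear translocation restores β-gal by complementation. Compounds titrated up to 46 uM final, 2 h at 37 °C; luminescence read.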

[6] = biological target: Mitogen-activated protein kinase 10 (Mus musculus) (UniProt Q61831); experiment: JNK3 AlphaScreen Assay (AID 530); conditions: JNK3 lysate, c-Jun phosphorylation; series mostly up to 57.1 µM;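 also: kinase came from lysate of stimulated human HepG2 cells; signal reports phosphorylation of biotinylated GST-cJun 1-79 at Ser73 with 10 µM ATP; % is scaled to controls: 0 for no effect and ±100 for the full control effect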
Outline: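 Inhibitors reduce antibody binding to phosphorylated biotin-cJun, lowering AlphaScreen luminescence. Lysates from HepG2 cells pre-activated by IL-1beta plus TNF-alpha supplied JNK3; compounds were titrated.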

[7] = biological target: 3',5'-cyclic-AMP phosphodiesterase 4B (Homo sapiens) (UniProt Q07343); experiment: qHTS Assay for Inhibitors of PDE-IV (AID 607; active = well fitted activation curve with a large enough effect in the main read-out, with a control signal flat, not every such curve was filed as active; also: % of control where 0% means no effect); conditions: HEK293 ACTOne CNG channel cells, membrane potential fluorescence; series mostly up to 22.9 µM
Outline: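 HEK293 ACTOne cells with CNG channel (1000/well), endogenous PDE4; membrane potential dye, compounds up to 22.9 uM final. Fluorescence Ex 535/Em 590; RO 20-1724 (100 uM final) as reference.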

[8] = biological target: Guanine nucleotide-binding protein G(i) subunit alpha-1 (Homo sapiens) (UniProt P63096); experiment: qHTS Assay for Inhibitors of RGS12 GoLoco Motif Activity (Green Fluorophore) (AID 879; active = well fitted curve in the direction sought with a large enough effect; an effect the other way counts as inactive or inconclusive;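 also: 0% = labeled peptide with Gαi1 and full inhibition = labeled peptide alone without protein; negative values mean loss of peptide binding seen as reduced polarization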); conditions: Galphai1/FITC-RGS12 GoLoco peptide, fluorescence polarization; series mostly up to 57.1 µM
Outline: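 Fluorescence polarization assay: 50 nM Gαi1 with 10 nM FITC-labeled RGS12 GoLoco peptide in 10 mM Tris pH 7.5, 150 mM NaCl, 0.1 mM GDP, 0.05% NP40, 10 min at room temperature with compound.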

[9] = qHTS Assay for Identification of Small Molecule Agonists for Thrombopoietin (TPO) Signaling Pathway (AID 917; active = well fitted curve in the direction sought with a large enough effect; an effect the other way counts as inactive or inconclusive; also: % is scaled to controls: 0 for no effect and ±100 for the full control effect); conditions: TPO signaling pathway reporter cells, agonist qHTS, stimulated with TPO at its EC50; series mostly up to 38.5 µM
Outline: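 Luminescence from a Glycoprotein IIb promoter–driven luciferase reporter served as read-out in murine Ba/F3 cells carrying the human TPO receptor. Cells, deprived of IL-3 overnight, received compounds with 26 pM TPO and were incubated 24 hrs at 37 C.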

[10] = biological target: Pyruvate kinase (Leishmania mexicana) (UniProt Q27686); experiment: qHTS Validation Assay for Inhibitors of Leishmania Mexicana Pyruvate Kinase (AID 945; active = well fitted curve in the direction sought with a large enough effect; an effect the other way counts as inactive or inconclusive;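 also: 0% = DMSO only neutral control wells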); conditions: purified L. mexicana pyruvate kinase, enzyme activity, E451W mutant enzyme; series mostly up to 57.5 µM
Outline: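 LmPYK E451W 0.2 nM; 0.5 mM PEP, 0.1 mM ADP, 7 mM MgCl2, 50 mM KCl, imidazole pH 7.2, 0.01% Tween 20, 0.05% BSA; 1 h RT; PKLight luminescence; DMSO-normalized.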

[11] = biological target: Pyruvate kinase PKM (Homo sapiens) (UniProt P14618); experiment: qHTS Assay for Activators of Human Muscle Pyruvate Kinase (AID 954; active = well fitted curve in the direction sought with a large enough effect, not every such curve was filed as active;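 also: 0% = uninhibited enzyme and -100% = no enzyme or full thiadiazolimine inhibition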); conditions: purified human muscle pyruvate kinase, luciferase-coupled luminescence, 1 h; series mostly up to 57.5 µM
Outline: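 Purified human PKM2 (0.1 nM) with 0.5 mM PEP (Km) and 0.1 mM ADP in 50 mM imidazole pH 7.2, KCl, MgCl2, 1 h at room temperature; ATP formed read by coupled luciferase luminescence. Normalized to no-enzyme/110 uM thiadiazolimine inhibition; 0.3 nM enzyme column for activation.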

[12] = biological target: Alpha-galactosidase A (Homo sapiens) (UniProt P06280); experiment: Counterscreen for Glucocerebrosidase Inhibitors: qHTS Assay for Human alpha-Galactosidase at pH 4.5 (AID 992; active = well fitted curve in the direction sought with a large enough effect; an effect the other way counts as inactive or inconclusive; also: 0% is about no effect); conditions: purified enzyme, fluorogenic substrate; series mostly up to 76.9 µM
Outline: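 Human enzyme (2 nM) with 80 uM 4-methylumbelliferyl alpha-D-galactopyranoside in 50 mM citric acid, 0.005% Tween-20, pH 4.5, 20 min at room temperature. Compounds 0.7 nM–77 uM; fluorescence Ex 365/Em 440 after pH 10 stop; AC50 from Hill fits.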

[13] = biological target: alpha-glucosidase (Oryza sativa, rice) (UniProt Q653V4); experiment: Counterscreen for Glucocerebrosidase Inhibitors: qHTS Assay for Rice alpha-Glucosidase at pH 5.0 (AID 997; active = well fitted curve in the direction sought with a large enough effect; an effect the other way counts as inactive or inconclusive;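 also: 0% = full activity with enzyme and -100% = basal without enzyme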); conditions: rice alpha-glucosidase enzyme activity; series mostly up to 76.9 µM
Outline: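 Rice alpha-glucosidase (4 nM final) with 400 uM 4-methylumbelliferyl-alpha-D-glucopyranoside in citrate buffer pH 5.0, 20 min at room temperature, stopped at pH 10; fluorescence 365/440 nm, compounds 0.7 nM–77 uM, AC50 from Hill fits.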

[14] = qHTS Assay for Lipid Storage Modulators (AID 1519; calls by dose curve); conditions: Drosophila S3 cells, BODIPY lipid droplet/cell ratio, laser cytometry, cells loaded with oleic acid
Outline: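 Cells seeded at 5,000 per well were treated with compounds over a concentration series and loaded with oleic acid (400 uM, as added). Lipid droplet fluorescence (488 nm excitation, 500-530 nm channel) was read by laser-scanning cytometry and normalized to 20 uM Triacsin C.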

[15] = biological target: Ubiquitin carboxyl-terminal hydrolase 1 (Homo sapiens) (UniProt O94782); experiment: Inhibitors of USP1/UAF1: Pilot qHTS (AID 504865; active = well fitted curve in the direction sought with a large enough effect; an effect the other way counts as inactive or inconclusive;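 also: rhodamine fluorescence freed from ubiquitin-rhodamine substrate followed over time; top concentration of the series differs between compounds; % is scaled to controls: 0 for no effect and ±100 for the full control effect; nearly all actives have a fitted effect of over 35% in size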); conditions: purified USP1/UAF1, Ub-rhodamine cleavage fluorescence; series mostly up to 54.9 µM
Outline: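 In 50mM HEPES pH 7.8 containing 0.5mM EDTA, 1mM TCEP, 0.1 mg/ml BSA and 0.01% Tween-20, 1nM USP1/UAF1 is exposed to compound for 15 min, then Ub-Rho (150nM final) is added and fluorescence is read over time.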

[16] = qHTS profiling for inhibitors of Plasmodium falciparum proliferation (AID 504749; active = well fitted curve in the direction sought with a large enough effect; an effect the other way counts as inactive or inconclusive;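 also: 0% = DMSO vehicle and full inhibition = artemisinin control; nearly all actives have a fitted effect of over 60% in size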); conditions: P. falciparum in erythrocytes, SYBR Green DNA, 72 h, at 28.7 µM (top of the series)
Outline: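 Parasite proliferation within erythrocytes, 72 h exposure. Endpoint: SYBR Green I fluorescence after overnight lysis at room temperature. Controls: 0.29 uM artemisinin, DMSO.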

[17] = biological target: Cytochrome P450 3A4 (Homo sapiens) (UniProt P08684); experiment: qHTS Assay for Activators of Cytochrome P450 3A4 (AID 885; active = well fitted curve in the direction sought with a large enough effect; an effect the other way counts as inactive or inconclusive; also: nearly all actives have a fitted effect of over 65% in size); conditions: recombinant CYP3A4, Luciferin-PPXE luminescence, 60 min; series mostly up to 57.1 µM
Outline: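 Human CYP3A4 (20 nM) with Luciferin-PPXE at 25 uM (its KM) in 200 mM KPO4; 10 min compound preincubation, then NADPH regeneration and 60 min reaction at RT. Luciferin read by luminescence; normalized to 57 uM ketoconazole full inhibition.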

[18] = biological target: Cytochrome P450 2D6 (Homo sapiens) (UniProt P10635); experiment: qHTS Assay for Inhibitors and Substrates of Cytochrome P450 2D6 (AID 891; active = well fitted curve in the direction sought with a large enough effect; an effect the other way counts as inactive or inconclusive;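 also: luciferin methyl ether substrate demethylated by CYP2D6 with NADPH regeneration; % is scaled to controls: 0 for no effect and ±100 for the full control effect; nearly all actives have a fitted effect of over 60% in size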); conditions: recombinant CYP2D6, luciferin-ME EGE luminescence; series mostly up to 57.1 µM
Outline: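 Human CYP2D6 (5 nM) with 30 uM Luciferin-ME EGE (at Km) in 100 mM KPO4, compound preincubated 10 min, then NADPH regeneration system for 60 min at room temperature. Luciferin read by luminescence; normalized to 1.43 uM quinidine.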

[19] = biological target: Glucocorticoid receptor (Homo sapiens) (UniProt P04150); experiment: GR-GFP Redistribution (AID 450;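 active = compounds whose dose series gives a full or clear partial fitted curve of increased nuclear translocation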; also: potency is read from the fitted curve at half-maximal effect); conditions: U2OS GR-GFP nuclear translocation, laser cytometry, 2 h
[20] = biological target: Lysosomal acid glucosylceramidase (Homo sapiens) (UniProt P04062); experiment: Glucocerebrosidase-p2 (AID 348; in the data active = potency below about 10 µM; also: potency is read from the fitted curve at half-maximal effect); conditions: purified GBA, blue fluorogenic substrate, 40 min
Outline: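 Compounds titrated from 0.6 nM upwards against 0.2 nM enzyme in pH 5.9 citric acid/KH2PO4, taurocholate, tween-20; blue fluorogenic substrate 80 uM, 40 min room temperature, stopped and read Ex 365/Em 440 for AC50.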

[21] = measured here: cell count channel max response
[22] = measured here: lipid channel max response

Sequence of Cytochrome P450 1A2 (Homo sapiens) (P05177 whole entry, looked up): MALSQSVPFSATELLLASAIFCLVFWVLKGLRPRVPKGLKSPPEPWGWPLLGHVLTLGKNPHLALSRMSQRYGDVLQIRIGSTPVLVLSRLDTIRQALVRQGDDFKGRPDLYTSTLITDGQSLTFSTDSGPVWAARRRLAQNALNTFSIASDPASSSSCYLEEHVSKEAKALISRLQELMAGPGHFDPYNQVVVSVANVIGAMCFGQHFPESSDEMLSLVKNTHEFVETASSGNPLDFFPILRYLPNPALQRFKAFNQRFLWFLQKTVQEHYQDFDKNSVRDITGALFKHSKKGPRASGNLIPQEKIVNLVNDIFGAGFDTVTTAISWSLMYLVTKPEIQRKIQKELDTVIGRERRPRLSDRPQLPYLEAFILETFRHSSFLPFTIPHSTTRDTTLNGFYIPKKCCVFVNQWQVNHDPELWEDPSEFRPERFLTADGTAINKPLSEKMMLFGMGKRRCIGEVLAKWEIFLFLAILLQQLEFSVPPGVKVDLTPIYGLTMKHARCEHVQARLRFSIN
Sequence of 3',5'-cyclic-AMP phosphodiesterase 4B (Homo sapiens) (Q07343 whole entry, looked up): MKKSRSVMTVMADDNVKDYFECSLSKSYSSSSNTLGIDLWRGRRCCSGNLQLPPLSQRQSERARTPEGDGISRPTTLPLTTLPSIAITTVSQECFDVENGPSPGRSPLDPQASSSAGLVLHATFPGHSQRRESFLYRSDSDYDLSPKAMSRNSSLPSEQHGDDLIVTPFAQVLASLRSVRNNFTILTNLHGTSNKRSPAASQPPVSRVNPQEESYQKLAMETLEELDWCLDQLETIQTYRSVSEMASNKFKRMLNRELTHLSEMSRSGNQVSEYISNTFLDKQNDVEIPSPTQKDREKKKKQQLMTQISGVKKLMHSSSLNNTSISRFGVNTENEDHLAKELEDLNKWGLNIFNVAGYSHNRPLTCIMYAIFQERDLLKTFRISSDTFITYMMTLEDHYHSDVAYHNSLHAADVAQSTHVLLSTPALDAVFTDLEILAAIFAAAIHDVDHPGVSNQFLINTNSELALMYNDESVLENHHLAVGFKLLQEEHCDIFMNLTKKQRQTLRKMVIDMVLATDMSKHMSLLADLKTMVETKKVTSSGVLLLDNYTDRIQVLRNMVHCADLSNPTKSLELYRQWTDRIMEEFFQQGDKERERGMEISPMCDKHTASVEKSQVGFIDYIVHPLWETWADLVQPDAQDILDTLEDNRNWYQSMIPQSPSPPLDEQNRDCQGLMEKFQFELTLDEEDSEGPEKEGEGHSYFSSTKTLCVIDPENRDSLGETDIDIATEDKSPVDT
Sequence of Pyruvate kinase PKM (Homo sapiens) (P14618 whole entry, looked up): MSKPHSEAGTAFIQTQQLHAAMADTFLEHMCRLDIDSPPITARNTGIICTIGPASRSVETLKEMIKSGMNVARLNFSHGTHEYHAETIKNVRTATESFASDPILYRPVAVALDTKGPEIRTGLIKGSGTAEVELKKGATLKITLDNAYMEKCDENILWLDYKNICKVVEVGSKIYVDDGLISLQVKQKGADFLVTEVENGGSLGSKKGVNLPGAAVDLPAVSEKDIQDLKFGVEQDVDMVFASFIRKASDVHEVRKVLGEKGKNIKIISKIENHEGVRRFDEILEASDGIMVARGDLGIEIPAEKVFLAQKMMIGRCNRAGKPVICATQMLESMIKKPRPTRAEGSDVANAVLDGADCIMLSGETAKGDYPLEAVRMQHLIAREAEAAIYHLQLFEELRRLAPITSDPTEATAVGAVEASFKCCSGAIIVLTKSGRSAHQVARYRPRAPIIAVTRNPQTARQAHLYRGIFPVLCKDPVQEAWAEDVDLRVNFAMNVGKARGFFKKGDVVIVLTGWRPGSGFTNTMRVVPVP
Sequence of Guanine nucleotide-binding protein G(i) subunit alpha-1 (Homo sapiens) (P63096 whole entry, looked up): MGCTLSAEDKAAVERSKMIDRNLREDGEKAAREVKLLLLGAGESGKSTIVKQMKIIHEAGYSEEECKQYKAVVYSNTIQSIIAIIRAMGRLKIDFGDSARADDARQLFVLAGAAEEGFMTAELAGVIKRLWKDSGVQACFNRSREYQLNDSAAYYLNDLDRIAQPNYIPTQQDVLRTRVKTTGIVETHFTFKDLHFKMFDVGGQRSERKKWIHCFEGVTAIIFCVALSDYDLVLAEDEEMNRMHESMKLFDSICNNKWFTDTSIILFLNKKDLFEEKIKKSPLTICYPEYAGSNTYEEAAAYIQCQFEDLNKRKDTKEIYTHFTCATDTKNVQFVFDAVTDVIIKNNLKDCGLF
Sequence of Ubiquitin carboxyl-terminal hydrolase 1 (Homo sapiens) (O94782 whole entry, looked up): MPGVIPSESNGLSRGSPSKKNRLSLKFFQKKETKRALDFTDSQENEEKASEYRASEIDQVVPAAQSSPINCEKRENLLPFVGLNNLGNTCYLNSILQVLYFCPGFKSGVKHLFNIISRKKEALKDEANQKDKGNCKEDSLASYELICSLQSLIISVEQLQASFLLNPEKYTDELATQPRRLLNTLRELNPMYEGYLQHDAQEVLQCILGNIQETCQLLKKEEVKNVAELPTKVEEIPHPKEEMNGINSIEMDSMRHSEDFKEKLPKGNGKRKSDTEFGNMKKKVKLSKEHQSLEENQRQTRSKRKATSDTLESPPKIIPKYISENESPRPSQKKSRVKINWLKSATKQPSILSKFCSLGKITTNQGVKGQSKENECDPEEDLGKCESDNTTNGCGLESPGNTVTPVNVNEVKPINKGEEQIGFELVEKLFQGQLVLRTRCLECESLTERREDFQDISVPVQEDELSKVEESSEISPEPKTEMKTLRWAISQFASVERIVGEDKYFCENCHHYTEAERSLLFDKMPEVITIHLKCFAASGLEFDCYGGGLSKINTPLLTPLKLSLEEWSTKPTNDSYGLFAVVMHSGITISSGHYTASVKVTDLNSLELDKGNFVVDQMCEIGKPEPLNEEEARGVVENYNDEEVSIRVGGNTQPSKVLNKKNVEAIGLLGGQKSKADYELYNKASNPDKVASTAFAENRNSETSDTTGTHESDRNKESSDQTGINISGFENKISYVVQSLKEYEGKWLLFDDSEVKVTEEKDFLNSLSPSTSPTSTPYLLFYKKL
Sequence of Alpha-galactosidase A (Homo sapiens) (P06280 whole entry, looked up): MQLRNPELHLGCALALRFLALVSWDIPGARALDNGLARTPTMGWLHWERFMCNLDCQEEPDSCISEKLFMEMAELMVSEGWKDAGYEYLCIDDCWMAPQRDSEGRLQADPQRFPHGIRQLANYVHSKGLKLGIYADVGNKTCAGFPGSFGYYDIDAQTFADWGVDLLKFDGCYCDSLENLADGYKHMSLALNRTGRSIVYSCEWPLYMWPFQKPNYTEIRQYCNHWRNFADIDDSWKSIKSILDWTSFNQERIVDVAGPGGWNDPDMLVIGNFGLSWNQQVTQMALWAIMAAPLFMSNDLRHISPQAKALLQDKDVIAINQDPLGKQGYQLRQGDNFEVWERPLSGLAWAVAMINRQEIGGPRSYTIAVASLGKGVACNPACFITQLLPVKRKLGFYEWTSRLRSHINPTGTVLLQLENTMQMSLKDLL
Sequence of Pyruvate kinase (Leishmania mexicana) (Q27686 2-499 E452W): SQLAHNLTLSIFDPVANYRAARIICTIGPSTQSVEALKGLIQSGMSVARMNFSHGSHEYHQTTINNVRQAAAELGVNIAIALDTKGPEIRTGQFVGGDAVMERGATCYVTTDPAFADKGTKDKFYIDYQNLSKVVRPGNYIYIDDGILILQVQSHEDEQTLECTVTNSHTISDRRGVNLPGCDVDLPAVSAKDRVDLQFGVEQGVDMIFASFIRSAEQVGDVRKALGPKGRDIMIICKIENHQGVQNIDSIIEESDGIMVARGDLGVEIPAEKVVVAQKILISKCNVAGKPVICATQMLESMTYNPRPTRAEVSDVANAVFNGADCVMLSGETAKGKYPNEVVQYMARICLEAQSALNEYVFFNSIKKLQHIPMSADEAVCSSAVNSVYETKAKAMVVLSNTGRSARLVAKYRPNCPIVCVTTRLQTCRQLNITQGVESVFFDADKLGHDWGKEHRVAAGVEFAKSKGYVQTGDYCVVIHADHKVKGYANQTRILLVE
Sequence of Glucocorticoid receptor (Homo sapiens) (P04150 whole entry, looked up, the tested form may be a part): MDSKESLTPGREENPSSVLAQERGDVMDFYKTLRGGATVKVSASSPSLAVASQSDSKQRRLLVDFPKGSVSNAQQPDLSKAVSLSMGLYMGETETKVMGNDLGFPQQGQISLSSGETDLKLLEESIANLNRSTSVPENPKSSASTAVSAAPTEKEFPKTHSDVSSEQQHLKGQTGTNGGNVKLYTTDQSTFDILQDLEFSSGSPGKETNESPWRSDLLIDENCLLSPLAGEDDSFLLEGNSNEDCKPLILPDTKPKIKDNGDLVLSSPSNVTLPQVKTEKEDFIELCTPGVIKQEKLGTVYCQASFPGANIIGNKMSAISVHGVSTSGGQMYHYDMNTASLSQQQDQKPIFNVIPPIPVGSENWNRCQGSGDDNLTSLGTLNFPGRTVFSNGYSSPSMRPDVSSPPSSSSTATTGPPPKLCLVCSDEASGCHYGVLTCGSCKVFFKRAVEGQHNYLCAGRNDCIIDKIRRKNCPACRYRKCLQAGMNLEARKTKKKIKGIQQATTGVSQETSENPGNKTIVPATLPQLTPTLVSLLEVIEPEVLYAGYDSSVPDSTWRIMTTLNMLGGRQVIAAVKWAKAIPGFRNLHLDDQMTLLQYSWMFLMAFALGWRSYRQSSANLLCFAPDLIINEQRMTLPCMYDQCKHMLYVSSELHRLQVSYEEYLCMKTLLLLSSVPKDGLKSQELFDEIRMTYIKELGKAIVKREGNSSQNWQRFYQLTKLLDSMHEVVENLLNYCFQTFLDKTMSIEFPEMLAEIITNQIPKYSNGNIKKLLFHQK

CC[C@]1(C)CC(=O)NC1=O
7.01%: max response [14, 22]
2.27%: max response [14, 21]
inactive: activity change, negative = inhibition ([1]; at 17.2 µM (top of the series)) 1.25% | activity change, negative = inhibition ([1]; at 38 µM (top of the series)) 0.0779% | Potency [2] | activity change, negative = inhibition ([3]; at 17.2 µM (top of the series)) 5.72% | activity change, negative = inhibition ([3]; at 38 µM (top of the series)) 0.552% | activity, negative = inhibition ([4]; at 17.2 µM (top of the series)) 2.02% | activity, negative = inhibition ([4]; at 38 µM (top of the series)) 10.7% | Potency [5] > 46 µM and > 20.6 µM | Potency [6] | Potency [7] | Potency [8] | outcome [9] | outcome [10] | outcome [11] | outcome [12] | outcome [13] | activity change, negative = inhibition ([14]; at 25.7 µM (top of the series)) 0.986% | Potency [15] | activity, negative = inhibition ([16]; parasite line A) 10.6% | activity, negative = inhibition ([16]; parasite line B) 5.48%

CN1C(=O)CC[C@@H]1c1cccnc1
2.29%: max response [14, 22]
5.39%: max response [14, 21]
inactive: activity change, negative = inhibition ([1]; at 17.2 µM (top of the series)) 10.4% | activity change, negative = inhibition ([1]; at 38 µM (top of the series)) -5.74% | Potency [2] | activity change, negative = inhibition ([3]; at 17.2 µM (top of the series)) 1.15% | activity change, negative = inhibition ([3]; at 38 µM (top of the series)) 1.74% | activity, negative = inhibition ([4]; at 17.2 µM (top of the series)) -1.06% | activity, negative = inhibition ([4]; at 38 µM (top of the series)) 17.2% | Potency [6] | Potency [7] | Potency [8] | Potency [17] | Potency [18] | outcome [10] | outcome [11] | outcome [12] | outcome [13] | activity change, negative = inhibition ([14]; at 25.7 µM (top of the series)) 0.0072% | Potency [15]

O=C(C1CCCCC1)N1CC(=O)N2CCc3ccccc3[C@@H]2C1
3.5%: max response [14, 21]
8.95%: max response [14, 22]
active: Potency [2] 12.6 µM and 10 µM
inactive: activity change, negative = inhibition ([1]; at 17.2 µM (top of the series)) 6.31% | activity change, negative = inhibition ([1]; at 38 µM (top of the series)) -5.21% | activity change, negative = inhibition ([3]; at 17.2 µM (top of the series)) 3.18% | activity change, negative = inhibition ([3]; at 38 µM (top of the series)) -8.74% | activity, negative = inhibition ([4]; at 17.2 µM (top of the series)) -1.88% | activity, negative = inhibition ([4]; at 38 µM (top of the series)) -0.96% | Potency [19] > 46 µM and > 20.6 µM | Potency [5] > 46 µM and > 20.6 µM | Potency [6] | Potency [7] | Potency [18] | activity change, negative = inhibition ([14]; at 25.7 µM (top of the series)) 1.99% | Potency [15]

CN1CCN(c2ncc3nc(-c4ccccc4)c(=O)n(CCC#N)c3n2)CC1
19.8%: max response [14, 21]
active: Potency [2] 20 µM
27.5%: max response [14, 22]
inactive: Potency [20] > 11.4 µM | Potency [19] > 9.22 µM | Potency [5] > 46 µM | Potency [6] | Potency [7] | activity change, negative = inhibition ([14]; at 57.5 µM (top of the series)) 6.29%

Cc1cccc(C)c1OC[C@H](C)N
-6.28%: max response [14, 22]
inactive: activity change, negative = inhibition ([1]; at 17.2 µM (top of the series)) 5.64% | activity change, negative = inhibition ([1]; at 38 µM (top of the series)) 1.06% | activity change, negative = inhibition ([3]; at 17.2 µM (top of the series)) 1.67% | activity change, negative = inhibition ([3]; at 38 µM (top of the series)) 15.4% | activity, negative = inhibition ([4]; at 17.2 µM (top of the series)) 3.2% | activity, negative = inhibition ([4]; at 38 µM (top of the series)) -14.2% | Potency [6] | Potency [7] | Potency [8] | outcome [9] | outcome [10] | outcome [11] | outcome [12] | outcome [13] | activity change, negative = inhibition ([14]; at 25.7 µM (top of the series)) -0.862% | Potency [15]
-4.34%: max response [14, 21]
active: Potency [2] 2.51 µM and 398 nM
